# Compound activity from PubChem BioAssay.
# Most compounds without a hit are left out; they make up all but 1.8% or so of the library.
# LYPLA2 counter: blocks human lysophospholipase 2, a PME1 counter-screen. inhibition, % at 5.9 µM. recombinant LYPLA2, FP-Rh probe fluorescence polarization. 320,000 tested, 0.38% active. AID 2177. O95372;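 active = inhibition above the screen-wide mean plus 3 SD, limit set per campaign, cut at about 26% in these data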;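 also: 0% = LYPLA2 with DMSO and 100% = wells lacking LYPLA2 enzyme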
# PME-1 inh: PME-1 (human) inhibition | AID 2130 | Q9Y570 | recombinant PME-1, FP-Rh probe fluorescence polarization | 320,000 tested, 0.53% active | inhibition, % at 5.9 µM;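 active = inhibition above the campaign mean of all compounds plus 3 SD, cut at about 26% in these data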;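 also: competitive labeling of PME-1 active site by serine hydrolase directed probe; 0% = PME-1 with DMSO and 100% = wells lacking PME-1 enzyme; inhibitors block probe labeling so polarization falls and inhibition rises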
# Target sequence (Q9Y570 whole entry, looked up): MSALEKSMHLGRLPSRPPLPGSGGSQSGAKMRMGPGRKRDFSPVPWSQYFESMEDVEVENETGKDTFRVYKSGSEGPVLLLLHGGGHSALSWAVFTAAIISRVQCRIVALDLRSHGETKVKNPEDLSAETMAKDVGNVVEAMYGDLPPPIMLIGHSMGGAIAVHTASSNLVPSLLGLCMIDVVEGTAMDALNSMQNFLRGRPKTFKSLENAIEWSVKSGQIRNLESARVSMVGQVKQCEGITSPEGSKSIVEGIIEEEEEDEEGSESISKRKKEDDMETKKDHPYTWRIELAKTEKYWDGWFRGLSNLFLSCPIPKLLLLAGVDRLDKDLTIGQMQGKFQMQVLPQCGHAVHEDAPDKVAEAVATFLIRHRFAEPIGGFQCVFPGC
# GSTO1 counter: blocks human GSTO1 in RBBP9 counter-screen; AID 1974; inhibition, % at 5.96 µM; 300,000 tested, 1.1% active; P78417; recombinant GSTO1, activity-based probe fluorescence polarization;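 active = inhibition above the campaign mean inhibition plus 3 SD, cut at about 35% in these data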;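 also: 0% = GSTO1-1 with DMSO and 100% = wells lacking GSTO1-1 enzyme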
# Target sequence (P78417 whole entry, looked up): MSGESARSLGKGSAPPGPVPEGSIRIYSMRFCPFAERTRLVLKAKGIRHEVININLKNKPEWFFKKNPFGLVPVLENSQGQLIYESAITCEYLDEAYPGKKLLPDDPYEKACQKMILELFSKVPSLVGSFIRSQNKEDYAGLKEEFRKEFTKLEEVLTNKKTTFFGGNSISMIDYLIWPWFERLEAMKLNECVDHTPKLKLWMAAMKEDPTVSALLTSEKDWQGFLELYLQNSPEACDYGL
# PAD4 inh: blocks human protein arginine deiminase 4. Q9UM07. recombinant PAD4, RCA probe fluorescence polarization. inhibition, % at 6.36 µM. 330,000 tested, 0.41% active. AID 485272;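 active = percent inhibition above a cutoff equal to the mean of all tested compounds plus 3 SD, cut at about 15% in these data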;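 also: 0% = PAD4 with RCA probe and DMSO and 100% = probe without PAD4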
# LYPLA1 counter: blocks human lysophospholipase 1, a PME1 counter-screen | O75608 | recombinant LYPLA1, FP-Rh probe fluorescence polarization | inhibition, % at 5.9 µM | 320,000 tested, 0.16% active | AID 2174;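 active = inhibition above the mean of all tested compounds plus 3 SD, set per campaign, cut at about 14% in these data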;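 also: inhibitors block serine hydrolase probe labeling of LYPLA1 so polarization falls; 0% = enzyme with DMSO and 100% = wells lacking LYPLA1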
# Fam108B inh: counter-screen for RBBP9 inhibitors: inhibitors of mouse Fam108B; recombinant Fam108B, FP-Rh probe fluorescence polarization; inhibition, % at 9.51 µM; 300,000 tested, 0.33% active; AID 1947;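 active = inhibition above the screen mean inhibition plus 3 SD, computed separately per campaign, cut at about 18% in these data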;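 also: inhibitors lower polarization as less probe binds the enzyme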
# PAD4 FP conf: PAD4 (human) inhibition, confirmed; 1,200 tested, 28% active; shares compounds with PAD4 inh; inhibition, % at 6.36 µM; recombinant PAD4, RCA probe fluorescence polarization;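 active = mean inhibition across replicates above the hit cutoff set by the earlier primary screen, cut at about 15% in these data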;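 also: inhibitors block active-site labeling by the probe so polarization falls; 0% = PAD4 with probe and DMSO and 100% = probe without PAD4 enzyme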
# * marks the source's active call; other numbers are inactive results; . = no result shown.
SMILES,LYPLA2 counter,PME-1 inh,GSTO1 counter,PAD4 inh,LYPLA1 counter,Fam108B inh,PAD4 FP conf
C/C(=N\NC(=O)C(=O)Nc1cccc(Cl)c1C)c1ccncc1,-5.0,-2.2,4.5,25.4*,1.2,4.8,2.0
CC1=NN(c2ccccc2)C(=O)/C1=C\c1sccc1C,2.4,-0.2,21.6,-7.9,-0.1,3.2,.
C=CCN1CN(S(=O)(=O)c2cccc(Cl)c2)c2nc3ccccc3nc21,5.6,8.6,-1.4,46.4*,0.3,-4.7,3.0
Cc1cccc(C(=O)O/N=C(\N)Cc2cccc3ccccc23)c1,-7.8,0.5,-2.9,34.3*,-5.3,0.0,3.5
COc1ccc(N2CCCC2=N)c(OC)c1,-0.5,-6.2,16.0,3.1,-0.8,8.5,.
CC(C(=O)O)C(=O)O,-5.7,-1.0,0.4,39.2*,-2.7,-6.0,0.7
NC(=O)c1oc2ccccc2c1NC(=O)C1CC(=O)N(c2ccccc2)C1 (centres undefined),9.5,5.8,6.9,18.3*,1.1,0.5,27.1*
NS(=O)(=O)c1ccc(CCNC(=O)C(=O)NCC2OCCN2S(=O)(=O)c2ccc(Cl)cc2)cc1 (centres undefined),5.9,2.6,0.6,-1.6,-0.4,4.9,.
COc1ccc(NC(=O)CCS(=O)(=O)c2ccc(OC)cc2)cc1,-10.3,-2.0,-0.5,20.4*,-2.9,-5.6,7.2
OCCNc1c2ccccc2nc2c(F)c(F)c(F)c(F)c12,1.9,9.1,-54.1,4.2,1.3,5.1,.
COc1ccc(OC)c2[nH]c(=O)c(CCNC(=O)CC(C)C)cc12,-2.2,3.5,1.8,49.9*,1.3,0.3,6.9
CC1=NN(c2ccccc2)C(=O)C1C=Nc1ccc(N(C)C)cc1 (centres undefined),0.5,9.9,62.7*,51.3*,2.4,0.9,0.9
O=C(NCC(=O)N(c1cccc(F)c1)C(C(=O)NC1CCCC1)c1ccncc1)c1cccs1 (centres undefined),-0.2,-2.9,0.0,18.3*,-0.9,4.2,-0.2
Cc1cc(C)c(C#N)c(Sc2ccccc2N)n1,6.1,1.7,1.1,20.5*,5.6,-0.8,52.0*
COc1cc(/C=N/NC(=O)c2cc(C3CC3)[nH]n2)ccc1O,6.7,11.0,5.4,-0.9,0.0,2.9,.
COc1cc(/C=N/NC(=O)c2ccccc2)ccc1O,-4.8,-7.1,2.8,-8.2,1.1,4.4,.
C=CCc1ccccc1OCC(=O)NNC(=S)NCc1ccccc1,2.4,0.9,0.9,-5.8,4.7,1.6,.
COc1cc(C2C(C#N)=C(N)Oc3n[nH]c(-c4cccnc4)c32)cc(Br)c1O (centres undefined),-4.9,-2.0,13.8,21.3*,0.2,-5.7,-3.6
S=c1[nH]nc(-c2cc(-c3ccccc3)n[nH]2)n1/N=C/c1cccc(Cl)c1,2.5,24.4,3.9,15.5*,-3.0,3.8,9.3
COC(=O)c1c(NC(=O)c2ccco2)sc(C(=O)N(C)C)c1C,-12.2,-7.9,10.6,19.0*,-3.1,-0.3,15.8*
c1cc(CNc2ccc(N3CCOCC3)cc2)ccn1,4.4,6.3,18.1,24.8*,-2.5,-0.7,3.6
Cc1cc2nn(-c3cccc4ccccc34)nc2cc1N,1.3,2.8,14.8,-3.0,-0.8,0.6,.
CC(=O)NC1=NN(c2ccccc2)C(=O)C1,-3.5,-8.1,12.5,42.8*,-2.9,-5.0,2.7
CCCCC1=CC2=CC(=O)C(C)(OC(=O)CC)C(=O)C2=CN1CCc1ccccn1 (centres undefined),-0.6,-0.1,10.3,-8.1,-0.4,6.2,.
CCc1nnc(N/N=C/c2c(Cl)cccc2Cl)n1N,1.4,2.4,16.0,21.3*,1.2,6.1,2.1
SMILES,LYPLA2 counter,PME-1 inh,GSTO1 counter,PAD4 inh,LYPLA1 counter,Fam108B inh,PAD4 FP conf
O=C(NC1(O)C(=O)c2ccccc2C1=O)c1c(Cl)cccc1Cl,1.1,10.0,79.4*,24.4*,-2.3,4.7,36.9*
CCOc1ccccc1C(=O)NCC(=O)NCCCc1ccccc1,-3.8,0.6,0.0,62.2*,0.2,1.2,-1.1
O=C(NC1CCCC1)C1CCN(C(=O)c2cc(Cl)ccc2Cl)CC1,-5.7,-5.9,10.2,-1.5,-2.4,2.1,.
COc1ccc(/C(C)=N/NC(=O)c2ccccc2N)cc1,12.2,-0.9,8.9,-1.8,3.9,0.5,.
S=c1[nH]nc(-c2cc(-c3ccccc3)n[nH]2)n1/N=C/c1ccc(Cl)cc1,-10.1,15.9,-12.4,5.9,-4.2,-0.2,.
CC(=O)COc1ccc2c(C)c(-c3ccccc3)c(=O)oc2c1,5.0,0.2,-4.3,22.9*,3.9,1.1,-4.2
Cc1ccc(S(=O)(=O)N2CCC(C(=O)Nc3ccccc3N3CCCC3)CC2)cc1C,1.7,6.8,0.1,0.4,-1.1,-1.6,.
O=C1CCCC(O)=C1N=Nc1c(Cl)cc(Cl)cc1Cl,21.7,14.8,17.5,36.3*,9.6,5.1,1.1
CCOc1ccc(NC(=O)CN(C)C(=O)CC2CC3CCC2C3)cc1OCC (centres undefined),9.9,-0.5,4.0,45.3*,7.4,1.1,3.8
CN(C)c1ccc(/C=N/NC(=O)Cn2nnc3ccccc32)cc1,5.2,0.9,1.4,14.9*,1.0,5.0,-0.5
O=C1CCCC(O)=C1N=Nc1cccc(C(=O)O)c1,-0.8,-13.0,11.3,-12.9,-1.1,15.3,.
CN(C)c1ccc(CN(C(=O)c2ccccc2Br)C2CCS(=O)(=O)C2)cc1 (centres undefined),0.2,-1.1,-0.2,3.1,-0.3,1.4,.
O=C(O)c1cc(NN=Nc2cccc(S(=O)(=O)O)c2)cc([N+](=O)[O-])c1,3.5,-2.3,1.3,-0.4,2.4,2.9,.
COc1cc(/C=N/NC(=O)c2ccc3c(c2)OCCO3)cc(Br)c1O,3.4,3.1,8.0,-4.6,1.5,2.4,.
O=C1NN(c2cccc(Br)c2)C(=O)/C1=C/c1cccs1,7.5,5.4,-0.1,-3.0,-5.3,0.3,.
Cc1ccc(S(=O)(=O)N2CCCC2=O)c(C)c1N(C)S(C)(=O)=O,2.3,-2.3,4.8,15.7*,2.7,0.9,4.3
CN(c1ccc(OCC(=O)N2CCC(C(N)=O)CC2)cc1)S(=O)(=O)c1cccs1,-1.5,6.2,2.0,-3.6,-2.9,1.2,.
Cc1cccc(CN2CCN(c3nc4nonc4nc3NC3CC3)CC2)c1,-0.7,-2.9,2.4,28.3*,2.6,-0.4,6.3
NS(=O)(=O)c1ccc(N/C=C\C(=O)c2ccc(F)cc2)cc1,2.1,3.9,1.6,-2.3,1.0,-1.3,.
CCN1C=C(Cc2ccc(OC)cc2)C2=C(C1)C(c1ccc(OC)cc1)C(C#N)=C(N)O2 (centres undefined),-0.2,-7.6,2.9,41.7*,2.4,-3.5,3.5
COc1cccc(CNC(=O)CN2C(=O)CSc3ccc(S(=O)(=O)N4CCOCC4)cc32)c1,1.0,3.3,-2.1,1.7,1.4,2.6,.
COc1ccc(C(=O)Nc2nnc(Cc3ccc(OC)c(OC)c3)s2)c(OC)c1,-12.3,-2.2,28.1,22.2*,-12.4,-0.9,31.6*
